Shown are actives, neighbours in structure and some others; about 19% of the full set was active somewhere.
HT1080NT lethal – kills 2HG-producing HT-1080-NT fibrosarcoma cells. HT-1080-NT fibrosarcoma viability, CellTiter-Glo ATP luminescence, 48 h. Potency, µM (top dose mostly 46.1 µM), inactives show at the highest dose activity, negative = less viability, actives largely listed as cytotoxic. 360,000 tested, 1.6% active;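 further: NT is the 2HG producing partner of a matched IDH1 knockdown line; potency means the concentration at half of the fitted maximal effect; 0% = DMSO-treated cells and -100% = media-only wells without cells; nearly all actives have a fitted effect of over 55% in size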
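Fibrosarcoma NT cells, 750 per well in 5% FBS RPMI, were exposed to compound for 48 hours. Viability: CellTiter-Glo luminescence.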
TDP1 cell CPT – growth inhibition of DT40 Tdp1-/-;hTDP1 cells with camptothecin (screen for TDP1 inhibitors); Potency, µM (titrated, usually from 46.2 µM), for inactives: top-dose activity change, negative = growth inhibition, usual class: inhibitors; AID 686979; chicken DT40 Tdp1-/-;hTDP1 cells + 20 nM CPT, ATP luminescence, 48 h; 420,000 tested, 12% active; further: potency means the concentration at half of the fitted maximal effect; nearly all actives have a fitted effect of over 55% in size
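Cell growth measured by CellTiter-Glo luminescence after a minimum 48 h, 37 C compound exposure with 20 nM CPT in Tdp1-knockout DT40 cells stably expressing hTDP1, seeded 400/well; qHTS titration format.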
TDP1 cell noCPT – qHTS for Inhibitors of human tyrosyl-DNA phosphodiesterase 1 (TDP1): qHTS in cells in absence of CPT; Potency, µM (top dose mostly 46.2 µM), without a hit: top-dose activity change, negative = growth inhibition, hits mostly inhibitors; 420,000 tested, 15% active; DT40 Tdp1-/- hTDP1 cells, no CPT, ATP luminescence, 48 h; further: potency means the concentration at half of the fitted maximal effect; nearly all actives have a fitted effect of over 55% in size
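Stably hTDP1-transfected Tdp1-null chicken DT40 cells were treated with library compounds minus camptothecin and grown for at least 48 hr at 37 °C, after which cellular ATP was quantified by luminescence.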
IL1B secr inh – inhibitors of inflammasome signaling (IL-1 beta secretion); activity change, % at 57.5 µM; THP-1 LPS/ATP IL-1B secretion, AlphaLISA, 16 h; stronger effect = lower value; 360,000 tested, 4.7% active; in the data active means activity change below about -50%; inconclusive means mostly about -30% to -49%
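Secreted IL-1B measured by AlphaLISA bead assay after 16 h compound exposure of THP-1 cells; compounds (final up to 57.5 uM) added 1 h before LPS (250 ng/mL) and ATP (1.25 mM) stimulation; lower signal means less secretion.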
uPA generation – inhibitors of cell surface uPA generation | AID 540303 | cell surface uPA generation assay, qHTS | Potency, µM (top dose mostly 38.3 µM), inactives show top-dose activity change, negative = inhibition, hits mostly inhibitors | 330,000 tested, 0.31% active; active means well fitted inhibition curve with a large enough effect; inconclusive means small, poorly fitted or top-dose-only effect; inactive means no such curve, though single readings can be large or run the other way; tested in mouse RAW 264.7 cells; further: potency means the concentration at half of the fitted maximal effect; nearly all actives have a fitted effect of over 55% in size
HT1080 IDH1KD tx – kills HT-1080 cells with IDH1 knockdown; HT-1080 IDH1 knockdown viability, ATP luminescence, 48 h; Potency, µM (doses to about 46.1 µM), for inactives: at the top dose activity, negative = toxicity, hits mostly cytotoxic; 360,000 tested, 2% active;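 further: potency means the concentration at half of the fitted maximal effect; 0% = DMSO wells and -100% = cell-free medium wells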
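Viability of IDH1-knockdown HT-1080 fibrosarcoma cells was assessed by CellTiter-Glo after 48 h at 37 °C with titrated compound; concentration-effect curves were classified by fit quality and response size.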
* hit, by the source's call. Unless noted, the call rests on the fitted dose curve; in most records, active means well fitted curve in the direction sought with a large enough effect; inconclusive means small, poorly fitted or top-dose-only effect, or another doubt; inactive means no such curve, though single readings can be large; an effect the other way counts as inactive or inconclusive. Unless noted, on the % scale 0 is the no-effect control and ±100 the full control effect.

Screening CC(C)(C)C1CCc2c(sc(NC(=O)Cn3nnc(-c4ccccc4F)n3)c2C#N)C1 (configuration not stated) returned TDP1 cell CPT 0.4% and TDP1 cell noCPT -12.9%.
Screening COc1ccc(C)c2sc(N(CCN(C)C)C(=O)c3ccc4ccccc4c3)nc12 returned HT1080NT lethal inconclusive, TDP1 cell CPT 18.4µM*, TDP1 cell noCPT inconclusive, IL1B secr inh -54.5*, uPA generation 1.4% and HT1080 IDH1KD tx -22.9%.
For COc1ccc(S(=O)(=O)N2CCCCC2c2cc(C(=O)Nc3ccc4c(c3)OCO4)no2)cc1 (configuration not stated) the results were HT1080NT lethal -27.4%, TDP1 cell CPT 18.4µM*, TDP1 cell noCPT 14.6µM*, IL1B secr inh 0.0 and HT1080 IDH1KD tx inconclusive.
`Cc1cc(-c2ccccc2)nc2cc(C(=O)N(Cc3ccccc3)Cc3ccccc3)nn12` gave HT1080NT lethal inconclusive, TDP1 cell CPT inconclusive, TDP1 cell noCPT inconclusive, IL1B secr inh -16.4, uPA generation -12.9% and HT1080 IDH1KD tx 16.4µM*.
For CCCCCc1cc(=O)oc2c(C(CCN(CC)CC)c3ccc(N(C)C)cc3)c(OC)cc(OC)c12 (configuration not stated) the results were HT1080NT lethal 18.4µM*, TDP1 cell CPT inconclusive, TDP1 cell noCPT 16.4µM*, IL1B secr inh 0.0, uPA generation -17.3% and HT1080 IDH1KD tx -25.0%.
Screening Cc1cc(/C=N/NC(=O)C(O)(c2ccccc2)c2ccccc2)c(C)n1-c1ccccc1 returned HT1080NT lethal -13.4%, TDP1 cell CPT inconclusive, TDP1 cell noCPT inconclusive, IL1B secr inh -8.8, uPA generation 1.5% and HT1080 IDH1KD tx -5.3%.
Screening Cc1ccc(-c2onc3ccc(C=O)cc23)cc1 returned HT1080NT lethal -14.4%, TDP1 cell CPT 16.4µM*, TDP1 cell noCPT 18.4µM*, IL1B secr inh -6.7, uPA generation -2.4% and HT1080 IDH1KD tx -18.4%.
Screening OCCNc1nc(-c2cccs2)nc2ccccc12 returned HT1080NT lethal -4.6%, TDP1 cell CPT 10.5%, TDP1 cell noCPT -16.5% and HT1080 IDH1KD tx -4.6%.
`Nc1c(Cl)c(Cl)nc(C(=O)OCC(=O)N2CCCC2=O)c1Cl` gave HT1080NT lethal 4.1%, TDP1 cell CPT 0.8%, TDP1 cell noCPT -27.8%, IL1B secr inh 13.0, uPA generation -0.4% and HT1080 IDH1KD tx 5.8%.
`O=C1c2cccnc2C(=O)N1Cc1ccc(S(=O)(=O)N2CCOc3ccccc32)cc1` gave HT1080NT lethal 1.7%, TDP1 cell CPT -6.0%, TDP1 cell noCPT -18.4%, IL1B secr inh -14.0, uPA generation 2.5% and HT1080 IDH1KD tx 1.1%.
COC(=O)C(CCSC)NC(=O)C1CCN(c2ncnc3c2nc2n3CCCCC2)CC1 (configuration not stated) was read as TDP1 cell CPT -2.9% and TDP1 cell noCPT -17.2%.
COc1ccc(Cn2cc(CN3CC(N4CCN(Cc5ccccc5F)CC4)CS3(=O)=O)nn2)cc1 (configuration not stated) was read as HT1080NT lethal -4.7%, TDP1 cell CPT inconclusive, TDP1 cell noCPT 20.6µM*, IL1B secr inh 7.9 and HT1080 IDH1KD tx 23.1µM*.
`CCNc1ncc2nc(-c3ccc(OC)cc3)c(=O)n(Cc3cccc(OC)c3)c2n1` gave TDP1 cell CPT -5.3% and TDP1 cell noCPT -5.9%.
Screening Cc1ccc2[nH]c(=O)c3cc(C(=O)N(C)C4CCCCC4)sc3c2c1 returned HT1080NT lethal 3.9%, TDP1 cell CPT -3.0%, TDP1 cell noCPT 10.2%, uPA generation -2.5% and HT1080 IDH1KD tx 0.5%.
Screening C[C@]12C(=O)N(c3ccccc3)C(=O)N1[C@H]1c3ccccc3OC[C@@H]1[C@H]2c1ccccc1 returned HT1080NT lethal 0.5%, TDP1 cell CPT inconclusive, TDP1 cell noCPT inconclusive, IL1B secr inh -2.9, uPA generation -2.1% and HT1080 IDH1KD tx 0.0%.
C/C(=N\N=C(/N)c1nonc1N)c1ccc2c(c1)OCO2 was read as HT1080NT lethal -4.0%, TDP1 cell CPT -15.9%, TDP1 cell noCPT -3.7%, IL1B secr inh -18.7, uPA generation -29.3% and HT1080 IDH1KD tx -0.9%.
Screening Cc1ccc(C(=O)Nc2sc3c(c2C(=O)O)CCCCC3)o1 returned HT1080NT lethal 20.6µM*, TDP1 cell CPT inconclusive, TDP1 cell noCPT 14.6µM*, IL1B secr inh 0.3, uPA generation -19.2% and HT1080 IDH1KD tx 18.4µM*.
For CC(=O)Nc1ccc(N2C(=O)CSC2c2ccccc2[N+](=O)[O-])cc1 (configuration not stated) the results were HT1080NT lethal 10.4%, TDP1 cell CPT -25.1%, TDP1 cell noCPT -2.2%, IL1B secr inh 0.6, uPA generation 3.9% and HT1080 IDH1KD tx 3.5%.
Screening c1ccc2c(NC3CCNCC3)nc(-c3ccoc3)nc2c1 returned TDP1 cell CPT -2.7% and TDP1 cell noCPT -2.8%.
Screening COc1ccc(C(C)=O)cc1Cn1c(=O)cc(C)[nH]c1=O returned HT1080NT lethal 0.3%, TDP1 cell CPT 2.5%, TDP1 cell noCPT -5.7%, IL1B secr inh 17.6, uPA generation -3.5% and HT1080 IDH1KD tx 1.4%.
`CCN(C(=O)COC(=O)C12CC3CC(CC(NC(C)=O)(C3)C1)C2)C1CCCCC1` gave HT1080NT lethal 7.9%, TDP1 cell CPT inconclusive, TDP1 cell noCPT 20.6µM*, IL1B secr inh 14.9, uPA generation -1.7% and HT1080 IDH1KD tx 9.5%.
OC1(c2ccc(Br)cc2)CCN(Cc2cccc(Br)c2)CC1 was read as HT1080NT lethal 2.5%, TDP1 cell CPT 20.6µM*, TDP1 cell noCPT inconclusive, IL1B secr inh -6.6, uPA generation 17.8% and HT1080 IDH1KD tx 0.0%.
`CN(C)CCN(Cc1ccccc1)C(=O)c1[nH]c(C(F)(F)F)nc1-c1ccccc1` gave HT1080NT lethal -1.6%, TDP1 cell CPT -15.0%, TDP1 cell noCPT inconclusive, IL1B secr inh 4.5 and HT1080 IDH1KD tx 4.0%.

Source: PubChem BioAssay (National Center for Advancing Translational Sciences (NCATS))
